Bioassay records: PubChem BioAssay, several laboratories
This is a sample that favours compounds with a hit; in the whole collection about 32% have one here.
PostGolgi yeast: growth inhibition of a yeast mutant, post-Golgi transport screen; post-Golgi transport phenotypic cell assay; inhibition, % at 10 µM; actives 0.9% (n = 98,000); AID 739;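 also: yeast cells grown in 1536-well plates; yeast grown about 18 h at 30C before absorbance read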
CYP2C19 inh: inhibitors of human CYP2C19; P33261; CYP2C19 Supersomes, luciferin-H EGE luminescence, 30 min; inhibition, % at 5 µM; actives 21% (n = 96,000);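 active = CYP2C19 inhibition above a set limit at 5 µM in the primary screen, cut at about 50% in these data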
Target sequence (P33261 whole entry, looked up): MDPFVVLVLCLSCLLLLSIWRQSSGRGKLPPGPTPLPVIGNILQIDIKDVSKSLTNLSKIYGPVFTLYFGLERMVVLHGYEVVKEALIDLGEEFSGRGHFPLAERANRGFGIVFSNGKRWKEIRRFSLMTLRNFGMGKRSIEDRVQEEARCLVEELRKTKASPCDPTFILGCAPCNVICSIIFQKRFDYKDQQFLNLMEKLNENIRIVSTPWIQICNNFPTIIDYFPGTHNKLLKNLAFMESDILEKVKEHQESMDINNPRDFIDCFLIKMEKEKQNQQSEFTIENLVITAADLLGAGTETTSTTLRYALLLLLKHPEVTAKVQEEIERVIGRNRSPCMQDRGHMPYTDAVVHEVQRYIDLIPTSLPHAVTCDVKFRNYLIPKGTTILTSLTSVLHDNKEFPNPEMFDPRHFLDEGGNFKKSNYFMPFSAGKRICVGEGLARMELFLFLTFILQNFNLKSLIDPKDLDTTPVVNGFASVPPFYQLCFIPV
CYP2C19 act: activators of human cytochrome P450 2C19; P33261; recombinant CYP2C19, luciferin-H EGE luminescence; hits give high values; 0 = fully inhibited enzyme, 1 = untreated enzyme; activation factor at 5 µM; 96,000 tested, under 10 active; AID 1025;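 active = activation factor of at least 2 at 5 µM in the primary screen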
CYP2C9 inhib: inhibitors of human CYP2C9; CYP2C9 Supersomes, luciferin-H conversion, luminescence; actives 20% (n = 96,000); inhibition, % at 5 µM;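 active = blocking of liver enzyme CYP2C9 beyond about 50% at 5 µM, limit read from the data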
CYP2C9 activ: activators of human CYP2C9; AID 1024; P11712; recombinant CYP2C9, luciferin-H conversion, luminescence; hits give high values; factor 1 = untreated enzyme, 0 = blocked; actives 1.4% (n = 96,000); activation factor at 5 µM;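 active = activation factor of 2 or more for CYP2C9 at a 5 µM dose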
PostGolgi ctrl: inhibits growth of the yeast control strain; efflux-deficient yeast background strain, growth absorbance A615, 16 h; AID 738; inhibition, % at 10 µM; actives 5% (n = 98,000)
Of the large screens only hits and unclear results are named; the others gave an inactive call. Rule as the data show it, unless noted: active = inhibition above about 30%; inactive = the rest.

Clc1ccc(-c2nnc3sc(-c4ccccn4)nn23)cc1	none
CCCCN(CCCC)S(=O)(=O)c1ccc(NC(=O)CN2CCOCC2)cc1	CYP2C19 inh 72, CYP2C9 inhib 91
O=S(=O)(Nc1ccc(N2CCOCC2)nn1)c1ccccc1	none
COc1ccc(NC(=O)CN2CCN(S(=O)(=O)c3ccc(Cl)cc3)CC2)cc1Cl	none
CCOC(=O)COc1ccc(S(=O)(=O)NCCC2=CCCCC2)cc1	none
CCOC(=O)N1CCN(C(=O)COc2ccccc2Cl)CC1	none (no result: CYP2C19 inh, CYP2C19 act, CYP2C9 inhib, CYP2C9 activ)
CCC(=O)NCCNc1nc2cc(C)c(C)cc2cc1C#N	CYP2C19 inh 50, CYP2C9 inhib 72
COCc1cc(=O)n2c(-c3ccc(C)cc3)n[nH]c2n1	none
COC(=O)C1=C(N)Oc2cc(C)n(Cc3cccnc3)c(=O)c2C1c1cccc(OC)c1OC (centres undefined)	CYP2C9 inhib 50.3
O=C(COc1ccccc1)Nc1cccc2c1CCCC2	CYP2C9 activ 2.1
CCCCOCCCn1c(-c2ccco2)nc2nc3ccccc3nc21	CYP2C9 inhib 52
Cc1nn(-c2ccccc2)c(C)c1NC(=O)c1ccc(S(=O)(=O)N2CCCC2)cc1	CYP2C9 inhib 57.3
CC(=O)Nn1cc2c(c1-c1ccccc1)c(=O)n(C)c(=O)n2C	none
COc1ccccc1N1CCN(C(=O)c2ccc(Cl)c(S(=O)(=O)NCc3ccco3)c2)CC1	CYP2C19 inh 70, CYP2C9 inhib 77
Cc1ccc2cc(C)c3nnc(SCC(=O)Nc4nc5c(s4)CCCC5)n3c2c1C	CYP2C9 inhib 50.5
COc1ccc(C(=O)/C=C(\C)Nc2ccc3c(c2)OCO3)cc1	none
COc1ccc(S(=O)(=O)Cc2ccc(C(=O)N3CCC(C(N)=O)CC3)o2)cc1	none
COc1ccc2c(c1OC)C(=O)OC2CC(=O)c1ccc(O)cc1 (centres undefined)	CYP2C19 inh 71.8
CCOC(=O)CC(=O)CSCC(=O)Nc1ccc(C)cc1	CYP2C19 inh 54
Cc1cc(C(=O)OCC(=O)Nc2cc(S(=O)(=O)N3CCOCC3)ccc2Cl)c(C)o1	CYP2C19 inh 52, CYP2C9 inhib 80
Cc1ccc2nc3c(cc(C#N)c(=O)n3-c3nccs3)c(=O)n2c1	PostGolgi ctrl 30.6
CCOC(=O)CSc1nc(-c2ccccc2)nc2c1oc1ccccc12	none
CN1CCc2nc(SCc3ccc(C(C)(C)C)cc3)c(C#N)cc2C1	none
COc1ccc(C2=NN(CN3C(=O)C(=O)c4ccccc43)C(c3ccc(C)cc3)C2)cc1 (centres undefined)	CYP2C19 inh 51.1, CYP2C9 inhib 75.6
CCCOc1ccc(N2C(=O)CC(N(CCC)C(=O)CCC(=O)O)C2=O)cc1 (centres undefined)	none
CC(C)CC(C(=O)N1CCc2ccccc2C1)N1C(=O)c2ccccc2C1=O (centres undefined)	none
COc1ccccc1NC(=O)c1ccc(COc2ccccc2OC)o1	CYP2C19 inh 58, CYP2C9 activ 2.8
CCCCOC(=O)Nc1ccc(N2CCCCC2)cc1	CYP2C19 inh 69.8, CYP2C9 inhib 52.4
Cn1nnc(NC(=O)COc2ccc(C3CCCCC3)cc2)n1	CYP2C9 inhib 52.8
O=C(Nc1cccc(C(F)(F)F)c1)c1n[nH]c(Cn2cncn2)n1	CYP2C9 inhib 51.4
COCC(=O)NC1CCN(C(=O)Nc2ccc(Br)cc2)CC1	none
C=CCOc1ccc(CNc2nn[nH]n2)cc1OC	CYP2C19 inh 81
O=C(Cc1ccccc1)Nn1cnc2ccccc21	none
O=C(CCC1CCCCC1)NNC(=O)NC12CC3CC(CC(C3)C1)C2	CYP2C19 inh 95
CCOc1ccc(S(=O)(=O)NCc2cccs2)cc1	none
Cc1ccccc1CSCC(=O)c1c(N)n(C)c(=O)n(C)c1=O	CYP2C19 inh 99, CYP2C9 inhib 58
C1=C(C(c2nnnn2C2CCCCC2)N2CCCCC2)COc2ccccc21 (centres undefined)	none
Cc1ccnc(NC(=O)CCC(=O)N(CC(=O)NC2CCCCC2)c2cccc(C)c2C)c1	CYP2C9 inhib 56.0
COc1ccc(OCCCC(=O)NCc2ccco2)cc1	none
Cc1cc2cc(CNC(=O)c3cc4ccccc4o3)ccc2n1C	none
Cc1cc(NC(=O)CSc2nnc(Cn3c(=O)sc4ccccc43)n2-c2ccccc2C)no1	none (no result: CYP2C19 inh, CYP2C19 act, CYP2C9 inhib, CYP2C9 activ)
CCN(CC)c1nc2ccccc2n2cnnc12	none
COc1ccc(/C=N/Nc2nccnc2Cl)cc1	CYP2C19 inh 77.4
CCOC(=O)c1ccc(OCc2c(C)noc2C)cc1	CYP2C19 inh 75, CYP2C9 inhib 79
Cc1ccc(S(=O)(=O)N2CCOCC2)cc1C(=O)OCC(=O)Nc1ccc2c(c1)OCO2	CYP2C9 inhib 53
CSc1ccccc1NC(=O)CN(Cc1ccc(Cl)cc1)S(C)(=O)=O	none
CN(C(=O)c1coc(=O)c2ccccc12)c1ccc(F)cc1	CYP2C9 inhib 59
CC(Sc1nc(NCc2ccccc2)nc(N2CCOCC2)n1)C(=O)Nc1ccccc1 (centres undefined)	CYP2C9 inhib 80.5
O=C(CSc1nnc(-c2cc(-c3cccs3)nc3ccccc23)o1)NC1CCCCC1	CYP2C9 inhib 50.4
COc1ccc2c(c1)C=C(C(=O)NCc1ccc(Cl)cc1)CO2	CYP2C19 inh 53, CYP2C9 inhib 62
CCOC(=O)C1CCN(Cc2coc3c(Cl)cc(Cl)cc3c2=O)CC1	none
Cc1ccc2nc3c(c(N)c2c1)CCN3c1ccccc1	CYP2C19 inh 69
O=C(CN(c1ccc(Cl)c(Cl)c1)S(=O)(=O)c1ccccc1)N1CCc2ccccc2C1	CYP2C19 inh 89, CYP2C9 inhib 50
c1ccc(COc2ccc(CNn3cnnc3)cc2)cc1	none
CCOc1ccc(N2C(=O)NC(Cc3c[nH]c4ccccc34)C2=O)cc1 (centres undefined)	none
COc1cccc(C(=O)N(c2ccc(OC)cc2OC)C2C=CS(=O)(=O)C2)c1 (centres undefined)	none
O=C1C(C2=C(O)c3ccccc3C2=O)=Nc2ccccc21	CYP2C9 inhib 53
CC1CN(Cc2ccccc2Cl)CC(C)O1 (centres undefined)	none
CCCCC(c1nnnn1CS(=O)(=O)c1ccc(C)cc1)N1CCN(c2ccccc2)CC1 (centres undefined)	CYP2C19 inh 64.7, CYP2C9 inhib 68.8
CCCC(C)C(=O)Nc1nc(C)c(-c2csc(Nc3cc(OC)ccc3OC)n2)s1 (centres undefined)	CYP2C9 inhib 53.4
Cc1cnc(C(=O)Nc2cccc3ncccc23)cn1	none (no result: PostGolgi yeast, PostGolgi ctrl)
CCCCN1C(=O)/C(=C2\SC(N3CCCCC3)=NC2=O)c2ccccc21	CYP2C19 inh 53, CYP2C9 inhib 90, PostGolgi ctrl 40
COCCCNc1nc2ccccc2nc1NS(=O)(=O)c1cccs1	CYP2C9 inhib 94.0
O=C(CN1CCOc2ccccc21)NCc1ccco1	none
Cn1c(N/N=C/c2ccccc2)nc2sc3c(c2c1=O)CCC3	none
COc1ccc(-n2c(SCC(=O)NC3CCCCC3)nc3ccsc3c2=O)cc1	none
CCOCCNC(=O)c1ccc2c3c(cccc13)CC2	CYP2C9 activ 3.4
CCCCn1c(N)c(N(CCC(C)C)C(=O)CSc2nnc(C)s2)c(=O)[nH]c1=O	none
